The values that follow come from PubChem BioAssay AID1463 (National Center for Advancing Translational Sciences (NCATS), 2008).

Molecules are shown by their SMILES. About 2,600 (0.93%) of roughly 280,000 compounds were called active. A call without a number means that no potency is given here. Another 8% or so got no clear call; they are omitted. The call rests on the fitted dose curve; in most records, active means well fitted curve in the direction sought with a large enough effect; inconclusive means small, poorly fitted or top-dose-only effect; inactive means flat fitted curve, though single readings scatter. This excerpt belongs to a sample that is enriched for actives.
Potency means the concentration at half of the fitted maximal effect; tags describe the fitted curve by direction and shape or compound fluorescence and quenching.

A short description of the assay: Counterscreen qHTS for Inhibitors of Tau Fibril Formation, Fluorescence Polarization. Further: nearly all actives have a fitted effect of over 55% in size. As to conditions: tau K18 P301L Alexa594 fluorescence, heparin fibrillization; series mostly up to 57.7 µM. In a few lines:
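Human tau K18 P301L (15 uM unlabeled, 0.24 uM Alexa 594-labeled) in 100 mM sodium acetate pH 7 with 20 uM heparin, 6 hr at 37 C. ThT 30 uM added, 1 hr ambient; Alexa 594 FP and total fluorescence read at 555/632 nm.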
For `COc1ccc(-c2csc(NC(=O)c3ccc(N4C(=O)CCC4=O)cc3)n2)cc1OC`, the Potency entry was “inactive”.

For `Cc1ccc(Nc2c3c(nc4ccccc24)CCC3)cc1`, the Potency entry was “inactive”.

As for `Cc1cc(NC(=O)c2cccc(Cl)c2)ccc1-c1cc2ccccc2oc1=O`, the Potency entry was “inactive”.

As to `O=C(Nc1ccc(-c2csc(Nc3cccc(C(F)(F)F)c3)n2)cc1)c1cccc(C(F)(F)F)c1`, the Potency was 5.01 µM [quencher] (active).

Take `N#C/C(=C/c1ccc(N2CCCCC2)o1)C(=O)NCCc1c[nH]c2ccccc12`: the Potency is 15.8 µM [quencher] (active).

On to `Cc1cc(OCC(=O)NCC2(N(C)C)CCCCC2)cc(C)c1Cl`, for which the Potency result was “inactive”.

In the case of `O=C(NCCc1c[nH]c2ccccc12)C(=O)NCC1CCCO1` (centres undefined), the Potency entry was “inactive”.

`COc1ccc(NC(=O)c2cn(-c3ccccc3)nc2SC)cc1`: the Potency is 17.8 µM [quencher] (active).

As to `CC(=O)Nc1ccc(Nc2c3ccccc3nc3ccccc23)cc1`, the Potency entry is “inactive”.

As for `CCCN1CCN(CCCNC(=O)c2ccc3nc(Cc4ccccc4)oc3c2)CC1`, the Potency entry was “inactive”.

In the case of `O=C(O)CCC(=O)NCc1ccc2[nH]c3c(c2c1)CCCC3`, the Potency result was “inactive”.

Consider `Cc1ccccc1NC(=S)NNC(=O)c1cccc(Br)c1`, for which the Potency result is “inactive”.

With `COc1ccc(N2CCN(S(=O)(=O)c3ccc(-c4coc(C)n4)cc3)CC2)cc1`, the Potency result was “inactive”.

Turning to `c1ccc2sc(NN=C3CCCC3)nc2c1`, the Potency entry was “inactive”.

Regarding `COc1ccc(S(=O)(=O)c2cn(C)c3cc(N4CCCCC4)c(F)cc3c2=O)cc1`, the Potency result was “inactive”.

For `CCc1ccc2nc3sc(C(=O)Nc4nnc(CC)s4)c(N)c3cc2c1`, the Potency result is “inactive”.

As for `CC1(C)N=C(SCc2ccccc2Cl)c2ccccc2N1`, the Potency is 12.6 µM [quencher] (active).

In the case of `COC(=O)c1sccc1S(=O)(=O)N(CC(=O)Nc1ccc(C)c(F)c1)c1ccc(C)c(C)c1`, the Potency entry is “inactive”.

Consider `COc1ccc(/C=N/NC(=O)c2ccncc2)cc1CN1CCCc2ccccc21`, for which the Potency was 14.1 µM [quencher] (active).

Regarding `Cc1cc(NS(=O)(=O)c2ccc3oc(=O)c4ncn(C)c4c3c2)ccc1Br`, the Potency entry was “inactive”.

For the compound `COc1ccc(/C=C/C(=O)Nc2ccc3c(c2)OCCO3)cc1OC`, the Potency result was “inactive”.

For the compound `Fc1ccc(-c2nn(-c3ccccc3Cl)c3c2cnc2ccccc23)cc1`, the Potency result is “inactive”.

With `Oc1cc2c(cc1O)CN(C(=S)NCCc1ccc(Cl)cc1)CCC2`, the Potency was 10 µM [quencher] (active).

Consider `COc1ccc2nc(Nc3nc4cc5c(cc4s3)OCCO5)sc2c1`, for which the Potency is 7.08 µM [quencher] (active).

In the case of `CCN(C(=O)CSc1nnc(C)n2c1cc1occc12)c1ccccc1`, the Potency entry was “inactive”.

Turning to `COc1ccccc1-c1c(C)nn2c(C)c(C(C)=O)cnc12`, the Potency result is “inactive”.

In the case of `Cc1ccc(C)c(N2CCN(C(=O)C3CCC(CNS(=O)(=O)c4cccs4)CC3)CC2)c1` (centres undefined), the Potency entry was “inactive”.

For the compound `COc1ccc2nc(Nc3nc(-c4ccncc4)cs3)sc2c1`, the Potency was 17.8 µM [quencher] (active).

Regarding `O=C(Nc1ccc2oc(-c3ccc4ccccc4c3)nc2c1)c1cccs1`, the Potency entry was “inactive”.

In the case of `CC(C)Cn1c(C2CC(=O)N(c3ccccc3Cl)C2)nc2ccccc21` (centres undefined), the Potency entry is “inactive”.

For the compound `C=CCCC(=O)Nc1nc(C)c(-c2csc(Nc3ccc(Cl)cc3)n2)s1`, the Potency is 12.6 µM [quencher] (active).

For the compound `COc1ccccc1-c1n[nH]c2c1[C@H](C)CC[C@H]2C(C)C`, the Potency result is “inactive”.

With `O=C(Nc1ccccc1)Nc1nc2ccccc2s1`, the Potency entry was “inactive”.

With `Cc1ccc(-n2ncc(C(=O)N(C)Cc3ccccc3)c2-n2cccc2)cc1`, the Potency entry was “inactive”.

For the compound `Nc1ccc(Nc2ccccc2)cc1`, the Potency was 14.1 µM [quencher] (active).

As to `Fc1ccc(CSc2nc(NCc3ccccc3)c3ccccc3n2)cc1`, the Potency result was “inactive”.

For `CCOc1ccccc1CNC(=O)Nc1cn(CC(C)C)c(=O)c2ccccc12`, the Potency result is “inactive”.

For `O=C(Nc1c2c(nc3ccccc13)CCCC2)c1ccccc1Br`, the Potency entry was “inactive”.

`Cc1ccc(-c2csc(-c3cc(C)on3)n2)cc1`: the Potency result was “inactive”.

Regarding `COc1ccc(CNC(=O)c2cc3cccc(OC)c3oc2=O)cc1`, the Potency entry is “inactive”.

As for `O=c1oc2ccccc2cc1-c1csc(Nc2ccc(O)cc2)n1`, the Potency is 14.1 µM [quencher] (active).

In the case of `Cc1cc(C)cc(Nc2ncnc3onc(-c4ccc(F)cc4)c23)c1`, the Potency result is “inactive”.

As for `CCOc1ccc(-c2n[nH]c(C)c2-c2ccccn2)c(O)c1`, the Potency result is “inactive”.

`COc1ccc(NC(=O)c2ccc3nc(C(C)C)oc3c2)cc1OC`: the Potency result was “inactive”.

As to `O=C(Nc1cccc(Cl)c1)OCc1ccccn1`, the Potency entry is “inactive”.

`CCOc1ccc(N(C)S(=O)(=O)c2cc(-c3cnc(C)o3)ccc2OC)cc1`: the Potency result is “inactive”.

Consider `COc1cccc(Nc2nc(N)c([N+](=O)[O-])c(NCc3ccco3)n2)c1`, for which the Potency is 3.16 µM [quencher] (active).

For `CCc1nc2ccc(C(=O)N3CCN(c4cc(Cl)ccc4C)CC3)cc2nc1CC`, the Potency entry was “inactive”.

For `Cc1cc(C)cc(NC(c2nnc(-c3cccc(F)c3)o2)c2ccc(F)cc2Cl)c1` (centres undefined), the Potency entry is “inactive”.

On to `COc1ccc(/C=N/Nc2ncnc3sc4c(c23)CCCC4)cc1O`, for which the Potency was 14.1 µM [quencher] (active).

Take `Cc1cc(Nc2cccc(C(F)(F)F)c2)nc2ccc(NC(=O)c3ccc(=O)[nH]c3)cc12`: the Potency is 3.55 µM [quencher] (active).

For `O=C1CN(C(=O)Nc2ccccc2C(F)(F)F)C(c2ccccc2)c2c(sc3c2CCCC3)N1` (centres undefined), the Potency result was “inactive”.

On to `COC(=O)CCNC(=O)c1ccc2[nH]c(C)c(C)c2c1`, for which the Potency entry is “inactive”.

Turning to `Cc1cccc(-n2ncc(C(=O)N3CCN(c4ccc(Cl)cc4)CC3)c2C2CCN(C(=O)OC(C)(C)C)CC2)c1`, the Potency entry was “inactive”.

On to `O=C1CCN(C(=S)NCCc2ccccc2)CC1`, for which the Potency entry is “inactive”.

`COc1ccc(-c2csc(NC(=O)CCCc3cccs3)n2)cc1`: the Potency entry is “inactive”.

Regarding `Cc1cccc(NC(=O)c2ccc3nc(C(C)C)oc3c2)c1C`, the Potency entry is “inactive”.

With `COc1ccc(Cl)cc1NC(=O)c1oc(C)nc1C`, the Potency result is “inactive”.

With `CC(Nc1oc(-c2ccccc2)nc1-c1ccccc1)c1ccccc1` (centres undefined), the Potency entry is “inactive”.

With `Cc1cc(C)cc(-n2ccnc2SCC(=O)Nc2nc3ccccc3s2)c1`, the Potency result was “inactive”.

Take `CC1CCN(S(=O)(=O)c2ccc3c(c2)N(CC(=O)NCCc2ccccc2)C(=O)CO3)CC1`: the Potency entry was “inactive”.

In the case of `CSc1ccc(CCNC(=O)c2cc(C)nc3c2c(C)nn3-c2cccc(F)c2)cc1`, the Potency entry is “inactive”.

`COc1ccc(C(=O)N2CCC(c3nc4ccccc4o3)CC2)cc1`: the Potency entry was “inactive”.

For `CCOc1ccccc1N(CC)C(=O)c1cc2ccc3cccnc3c2[nH]1`, the Potency entry was “inactive”.
